According to PubChem BioAssay:
Results filed as inconclusive are left out. The source made the active and inactive calls. Rule as the data show it, unless noted: active = percent of DMSO control GFP below about 86%; inactive = the rest, inconclusive results apart.

Experiments:
[1] = yeast TOR pathway RPL19A-GFP modulators, primary screen, cell-based, S. cerevisiae, multiplex flow cytometry (AID 1862);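 also: lower values mimic rapamycin by blocking the RPL19A rise seen in DMSO cells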; details: S. cerevisiae RPL19A-GFP strain, flow cytometry fluorescence, 3 h; at 10 µM; stronger effect = lower value
[2] = modulators of MEP2-GFP levels in yeast, primary screen, S. cerevisiae, multiplex flow cytometry (AID 1867;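 active = GFP response, as percent of the DMSO control, above the screen-wide mean plus 3 SD, about 139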;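 also: median GFP channel fluorescence of barcode-gated MEP2-GFP cells measured by flow cytometry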); details: S. cerevisiae MEP2-GFP strain, 3 h, at 10 µM, stronger effect = higher value, 100% means same as DMSO wells
[3] = modulators of CIT2-GFP expression in yeast, primary screen, S. cerevisiae, GFP fusion, multiplex flow cytometry (AID 1870;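 active = percent response above a set limit, the screen-wide mean plus 3 SD, cut at about 130% in these data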;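 also: barcoded CIT2-GFP strain pooled with four other GFP strains with rapamycin as positive control; median GFP fluorescence per well over plate mean of DMSO wells so 100% = DMSO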); details: 3 h, at 10 µM, stronger effect = higher value
[4] = modulators of LAP4-GFP expression in yeast, primary screen, S. cerevisiae, multiplex flow cytometry (AID 1873;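 active = GFP signal, as percent of the solvent control, above the screen mean plus 3 SD, about 149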); details: 3 h, at 10 µM, stronger effect = higher value
[5] = modulators of AGP1-GFP expression in yeast TOR pathway, primary screen, cell-based, multiplex flow cytometry, S. cerevisiae (AID 1887;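 active = GFP signal above the screen-wide mean plus 3 SD, that is over about 124.5% of the solvent control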;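 also: AGP1-GFP fusion strain of S. cerevisiae within a five-strain barcoded multiplex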); details: 3 h, at 10 µM, stronger effect = higher value
[6] = inhibitors of CD8+ T cell-vesicle binding, pilot screen, LFA-1/ICAM-1 modulator project, MLPCN validation set, flow cytometry (AID 2523;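 active = response below a set limit, under 55% cells CD8-positive and vesicle-bound, and CD8 cells' 90th-percentile brightness under 279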;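 as to vesicle binding response: mean PE anti-B7-1 fluorescence of CD8+ cells relative to row control; 100% = QL9-loaded vesicles with DMSO vehicle in the same plate row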); details: 2C mouse CD8+ T cells, at 7 µM, stronger effect = lower value; double positive events: measured here: CD8+/vesicle+ event percentage
[7] = target: Integrin beta-1 (Homo sapiens) + Integrin alpha-4 (Homo sapiens) (UniProt P13612+P05556); assay: inhibition of HUTS-21 binding to VLA-4, pilot screen, VLA-4 allosteric modulator project, U937 cells, HUTS-21 mAb, flow cytometry, validation set (AID 2674;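 active = inhibition above 50%, about 3 SD of the validation set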;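 also: antibody binding induced by the VLA-4 ligand LDV present at three times its Kd; 0% = LDV ligand with antibody and no compound and 100% = antibody without LDV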); details: HUTS-21 LIBS mAb binding, at 6.7 µM, stronger effect = higher value, binding induced by LDV ligand
Chain of Integrin beta-1 (Homo sapiens) + Integrin alpha-4 (Homo sapiens) (P05556 whole entry, looked up): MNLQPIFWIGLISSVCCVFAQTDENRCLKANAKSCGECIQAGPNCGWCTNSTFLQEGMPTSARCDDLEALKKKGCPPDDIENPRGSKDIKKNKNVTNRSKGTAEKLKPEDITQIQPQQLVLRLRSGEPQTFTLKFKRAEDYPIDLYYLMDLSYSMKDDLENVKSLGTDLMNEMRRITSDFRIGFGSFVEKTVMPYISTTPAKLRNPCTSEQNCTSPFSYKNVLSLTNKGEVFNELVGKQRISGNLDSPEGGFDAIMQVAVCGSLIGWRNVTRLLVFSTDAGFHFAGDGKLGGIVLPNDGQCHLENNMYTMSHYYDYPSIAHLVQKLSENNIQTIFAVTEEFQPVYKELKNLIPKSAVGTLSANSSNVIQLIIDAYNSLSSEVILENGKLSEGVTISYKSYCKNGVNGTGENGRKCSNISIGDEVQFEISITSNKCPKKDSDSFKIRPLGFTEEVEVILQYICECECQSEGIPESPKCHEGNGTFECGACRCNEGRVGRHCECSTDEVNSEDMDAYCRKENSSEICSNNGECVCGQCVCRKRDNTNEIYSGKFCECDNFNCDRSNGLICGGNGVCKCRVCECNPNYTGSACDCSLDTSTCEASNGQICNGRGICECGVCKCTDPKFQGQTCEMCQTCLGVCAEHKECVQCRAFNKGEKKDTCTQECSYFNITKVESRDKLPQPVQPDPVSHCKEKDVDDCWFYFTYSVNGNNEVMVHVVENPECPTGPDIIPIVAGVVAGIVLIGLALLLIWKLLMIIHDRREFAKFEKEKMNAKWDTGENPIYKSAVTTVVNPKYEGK
Chain of Integrin beta-1 (Homo sapiens) + Integrin alpha-4 (Homo sapiens) (P13612 whole entry, looked up): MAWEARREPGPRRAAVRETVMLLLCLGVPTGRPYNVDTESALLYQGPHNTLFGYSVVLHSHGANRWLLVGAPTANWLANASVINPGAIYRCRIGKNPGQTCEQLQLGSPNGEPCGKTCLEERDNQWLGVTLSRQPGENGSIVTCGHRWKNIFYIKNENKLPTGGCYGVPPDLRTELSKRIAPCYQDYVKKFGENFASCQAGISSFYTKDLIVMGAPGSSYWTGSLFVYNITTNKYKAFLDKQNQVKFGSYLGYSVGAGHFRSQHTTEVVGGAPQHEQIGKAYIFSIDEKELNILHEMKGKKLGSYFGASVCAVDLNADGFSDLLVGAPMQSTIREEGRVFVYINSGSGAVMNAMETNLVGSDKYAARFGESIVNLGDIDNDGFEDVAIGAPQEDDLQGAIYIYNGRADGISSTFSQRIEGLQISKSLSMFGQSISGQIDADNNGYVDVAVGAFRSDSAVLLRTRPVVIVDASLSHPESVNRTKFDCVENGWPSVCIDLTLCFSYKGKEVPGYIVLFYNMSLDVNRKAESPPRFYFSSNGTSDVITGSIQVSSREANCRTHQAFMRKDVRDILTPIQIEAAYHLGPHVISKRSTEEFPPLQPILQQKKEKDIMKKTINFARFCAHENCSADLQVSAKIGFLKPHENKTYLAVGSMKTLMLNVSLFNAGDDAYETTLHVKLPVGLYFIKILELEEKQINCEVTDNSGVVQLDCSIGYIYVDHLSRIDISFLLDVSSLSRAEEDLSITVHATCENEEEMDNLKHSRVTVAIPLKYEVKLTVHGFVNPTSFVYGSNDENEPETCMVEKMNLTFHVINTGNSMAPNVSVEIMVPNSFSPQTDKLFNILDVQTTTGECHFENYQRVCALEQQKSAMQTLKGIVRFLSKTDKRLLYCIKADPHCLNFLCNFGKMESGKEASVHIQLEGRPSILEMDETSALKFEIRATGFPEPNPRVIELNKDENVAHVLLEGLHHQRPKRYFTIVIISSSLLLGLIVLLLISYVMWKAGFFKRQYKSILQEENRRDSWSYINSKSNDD

[8] = superoxide lowering in aged yeast cells, pilot screen, validation compound set (AID 2706;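 active = superoxide response below 65% of plate, a cut near 3 SD across the whole screen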;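 also: yeast exposed to compound for one week at 30 degrees C before staining; 100% = mean of all compound wells on the same plate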); details: S. cerevisiae aging, superoxide DHE fluorescence; at 10 µM; stronger effect = lower value
[9] = target: Beta-adrenergic receptor kinase 1 (Homo sapiens) (UniProt P25098); assay: GRK2 binders displacing RNA aptamer, biochemical, validation, human GRK2, bead flow cytometry (AID 488806;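 active = aptamer binding inhibition above 30%, about 3 SD of noise from non-fluorescent compounds; inactive = inhibition at or below 30%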); details: bead-bound GRK2, FAM-aptamer displacement, at 10 µM, stronger effect = higher value
Chain of Beta-adrenergic receptor kinase 1 (Homo sapiens) (P25098 whole entry, looked up): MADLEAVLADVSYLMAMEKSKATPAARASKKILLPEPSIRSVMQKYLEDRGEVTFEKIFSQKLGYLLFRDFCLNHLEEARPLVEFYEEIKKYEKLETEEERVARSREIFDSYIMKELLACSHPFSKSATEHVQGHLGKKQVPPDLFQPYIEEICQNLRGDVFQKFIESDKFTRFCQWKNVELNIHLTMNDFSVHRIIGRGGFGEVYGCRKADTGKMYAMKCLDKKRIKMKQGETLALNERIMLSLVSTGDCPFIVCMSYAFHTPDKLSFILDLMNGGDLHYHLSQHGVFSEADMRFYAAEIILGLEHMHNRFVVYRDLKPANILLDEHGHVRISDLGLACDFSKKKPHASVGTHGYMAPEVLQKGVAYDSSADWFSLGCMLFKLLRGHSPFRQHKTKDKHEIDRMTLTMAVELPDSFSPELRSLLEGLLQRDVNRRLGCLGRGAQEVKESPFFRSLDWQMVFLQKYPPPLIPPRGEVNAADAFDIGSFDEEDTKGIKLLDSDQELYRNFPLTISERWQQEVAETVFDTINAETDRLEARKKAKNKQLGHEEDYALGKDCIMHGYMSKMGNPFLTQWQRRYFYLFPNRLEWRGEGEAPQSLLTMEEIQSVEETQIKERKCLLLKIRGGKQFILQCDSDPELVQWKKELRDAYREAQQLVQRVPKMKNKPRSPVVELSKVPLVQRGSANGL

[10] = target: Beta-2 adrenergic receptor (Homo sapiens) (UniProt P07550); assay: beta2AR agonists driving receptor internalization, pilot screen, cell-based, FAP fluorogen, flow cytometry, validation set (AID 504459;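 active = percent response above 42, roughly 3 SD of non-fluorescent test compounds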;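 also: agonist-driven loss of surface beta2AR via internalization measured by FAP dye flow cytometry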); details: Am2.2-beta2AR cells, FAP surface receptor flow cytometry; at 10 µM; stronger effect = higher value
Chain of Beta-2 adrenergic receptor (Homo sapiens) (P07550 whole entry, looked up): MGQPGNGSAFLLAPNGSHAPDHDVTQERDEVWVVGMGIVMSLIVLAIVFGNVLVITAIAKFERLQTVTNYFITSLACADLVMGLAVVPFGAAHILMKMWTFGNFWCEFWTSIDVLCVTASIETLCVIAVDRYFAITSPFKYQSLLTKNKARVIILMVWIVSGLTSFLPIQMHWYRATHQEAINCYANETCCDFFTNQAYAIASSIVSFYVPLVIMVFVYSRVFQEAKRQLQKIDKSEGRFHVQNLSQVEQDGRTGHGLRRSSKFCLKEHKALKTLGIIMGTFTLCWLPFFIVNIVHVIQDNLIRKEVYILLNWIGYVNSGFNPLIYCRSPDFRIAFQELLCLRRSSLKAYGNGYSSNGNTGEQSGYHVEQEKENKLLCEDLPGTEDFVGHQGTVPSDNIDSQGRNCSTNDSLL

[11] = target: AP-2 complex subunit beta (Homo sapiens) (UniProt P63010); assay: inhibitors of arrestin peptide binding to AP2, pilot screen, biochemical, validation set, GST-AP2 beads, flow cytometry (AID 504541;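 active = inhibition above 54%, about 3 SD of non-fluorescent compounds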;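 also: AP2 carries R879A mutation and is captured from E. coli lysate; bead-bound FITC arrestin peptide fluorescence measuring arrestin peptide binding to AP2; 0% = DMSO wells and 100% = excess unlabeled arrestin peptide control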); details: FITC arrestin peptide, at 10 µM, stronger effect = higher value, AP2 beta2 appendage fragment, R879A mutant
Chain of AP-2 complex subunit beta (Homo sapiens) (P63010 whole entry, looked up, the tested form may be a part, one chain of several): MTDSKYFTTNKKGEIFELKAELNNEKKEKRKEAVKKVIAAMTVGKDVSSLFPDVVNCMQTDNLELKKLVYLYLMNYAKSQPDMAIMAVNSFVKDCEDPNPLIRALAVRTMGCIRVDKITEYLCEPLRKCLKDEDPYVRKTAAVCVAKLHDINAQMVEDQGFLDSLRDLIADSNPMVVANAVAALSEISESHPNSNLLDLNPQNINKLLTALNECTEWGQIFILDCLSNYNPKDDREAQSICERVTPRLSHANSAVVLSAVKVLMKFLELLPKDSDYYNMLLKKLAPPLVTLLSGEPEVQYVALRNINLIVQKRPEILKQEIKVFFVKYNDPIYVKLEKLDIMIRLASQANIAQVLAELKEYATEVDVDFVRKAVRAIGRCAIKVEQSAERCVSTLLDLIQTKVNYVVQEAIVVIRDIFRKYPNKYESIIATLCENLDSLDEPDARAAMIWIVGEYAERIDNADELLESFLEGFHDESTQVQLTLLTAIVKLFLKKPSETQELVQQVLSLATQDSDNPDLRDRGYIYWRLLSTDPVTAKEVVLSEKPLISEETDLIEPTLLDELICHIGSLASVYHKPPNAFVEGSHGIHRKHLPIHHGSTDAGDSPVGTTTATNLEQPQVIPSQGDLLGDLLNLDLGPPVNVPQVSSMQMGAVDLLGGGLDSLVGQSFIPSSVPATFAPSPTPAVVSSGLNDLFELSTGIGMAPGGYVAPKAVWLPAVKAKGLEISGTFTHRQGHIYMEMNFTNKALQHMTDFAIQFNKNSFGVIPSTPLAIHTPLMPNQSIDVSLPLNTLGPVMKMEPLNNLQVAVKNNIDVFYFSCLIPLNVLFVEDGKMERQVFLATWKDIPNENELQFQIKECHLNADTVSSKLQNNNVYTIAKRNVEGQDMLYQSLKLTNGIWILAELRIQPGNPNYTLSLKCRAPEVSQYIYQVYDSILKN

[12] = yeast V-ATPase proton transport modulators, S. cerevisiae, pHLuorin, HTS validation (AID 504600; in the data active = response above about 15%;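 also: plate controls were DMSO for no effect and reference compound for full effect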); details: S. cerevisiae pHLuorin cytosolic pH, at 10 µM, stronger effect = higher value
[13] = tested on: anti-desmoglein-3 scFv antibody binding to human DSG3; assay: inhibitors of anti-DSG3 scFv binding to DSG3, pilot screen, biochemical, validation compound set, bead-based, flow cytometry (AID 588368;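 active = binding below the plate cutoff, the plate median minus 3 SD, with a reading above zero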;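 also: signal is the median channel fluorescence of bead-bound GFP antibody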); details: Protein G beads, DSG3-Fc, scFv-GFP binding, at 10 µM, stronger effect = lower value
[14] = inhibitors of fungal efflux pumps CDR1, CDR2, MDR1, pilot screen, validation compound set, multiplex, phenotypic (AID 588506;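 active = efflux inhibition above 0.42, the validation set average plus 4 SD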;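 also: Nile Red retained in cells so higher fluorescence means more efflux inhibition; 0 = negative control wells and 1 = enniatin B 25 µM full block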); details: S. cerevisiae pump-expressing triplex, Nile Red efflux flow cytometry; at 10 µM; stronger effect = higher value; the pumps come from Candida albicans
[15] = target: ATP-binding cassette sub-family B member 6 (Homo sapiens) (UniProt Q9NP58); assay: ABCB6 transporter inhibitors, pilot screen, K562-ABCB6 cells, flow cytometry, validation set (AID 588550;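 active = inhibition above the screen-wide mean plus 3 SD, about 51%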;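 also: 0% = DMSO wells and 100% = benzethonium chloride 70 µM positive control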); details: K562-ABCB6 porphyrin accumulation, 1 h, at 10 µM, stronger effect = higher value
Chain of ATP-binding cassette sub-family B member 6 (Homo sapiens) (Q9NP58 whole entry, looked up): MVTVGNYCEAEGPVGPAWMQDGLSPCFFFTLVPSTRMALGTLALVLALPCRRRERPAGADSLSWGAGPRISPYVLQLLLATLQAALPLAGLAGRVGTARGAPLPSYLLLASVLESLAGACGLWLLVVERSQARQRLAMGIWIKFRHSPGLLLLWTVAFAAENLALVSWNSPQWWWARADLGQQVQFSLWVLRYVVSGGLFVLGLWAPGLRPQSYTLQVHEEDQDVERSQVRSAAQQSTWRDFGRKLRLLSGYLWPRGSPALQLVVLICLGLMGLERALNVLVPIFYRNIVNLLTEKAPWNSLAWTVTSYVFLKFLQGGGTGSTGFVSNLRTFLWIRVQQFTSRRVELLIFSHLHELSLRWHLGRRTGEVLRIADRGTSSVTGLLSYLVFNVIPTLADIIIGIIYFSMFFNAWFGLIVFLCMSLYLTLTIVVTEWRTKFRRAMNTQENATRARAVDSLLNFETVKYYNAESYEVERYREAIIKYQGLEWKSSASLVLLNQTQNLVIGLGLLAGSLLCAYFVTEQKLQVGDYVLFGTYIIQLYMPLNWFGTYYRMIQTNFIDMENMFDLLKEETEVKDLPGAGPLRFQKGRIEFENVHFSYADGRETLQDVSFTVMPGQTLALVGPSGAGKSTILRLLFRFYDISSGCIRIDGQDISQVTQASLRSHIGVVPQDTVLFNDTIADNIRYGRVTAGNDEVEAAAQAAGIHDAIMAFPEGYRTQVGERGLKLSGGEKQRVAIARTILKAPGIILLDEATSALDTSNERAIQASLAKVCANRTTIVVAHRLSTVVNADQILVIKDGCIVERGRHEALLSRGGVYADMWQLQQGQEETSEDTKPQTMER

[16] = promoters of myeloid differentiation in arrested cells, primary screen, cell-based, GFP/MAC1 double positive, flow cytometry, validation set (AID 588685;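 active = differentiation response of at least 50%, scaled between solvent and reference control, from cells with both markers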;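 also: compound exposure lasts four days before antibody staining and flow analysis; 0% = DMSO wells and 100% = 5 µM fulvestrant positive control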); details: ER-HoxA9 marrow cells, stronger effect = higher value, normalized: vehicle 0, fulvestrant 100

| Structure (SMILES) | percent of DMSO control GFP [1] | GFP response vs DMSO [2] | percent response of DMSO control [3] | GFP response vs DMSO [4] | GFP response, % of DMSO [5] | double positive events [6] | vesicle binding response [6] | inhibition [7] | superoxide response (% of plate) [8] | aptamer binding inhibition [9] | response [10] | inhibition [11] | response [12] | binding (% of control) [13] | efflux inhibition (fraction of control) [14] | inhibition [15] | differentiation response [16] |
| --- | --- | --- | --- | --- | --- | --- | --- | --- | --- | --- | --- | --- | --- | --- | --- | --- | --- |
| O=C(CN1C(=O)C2CCc3[nH]c4ccccc4c3C2C1=O)N1CCCC1 (stereo not given) | 89.1% (inactive) | 121% (inactive) | 106% (inactive) | 78.1% (inactive) | 87.3% (inactive) | 48% | 72.2% (active) | 22.9% (inactive) | 95.1% (inactive) | 3% (inactive) | -15.3% (inactive) | -3.8% (inactive) | -4.07% (inactive) | 103% (inactive) | 0.09 (inactive) | 9% (inactive) | 4.91% (inactive) |
| CCn1cc(C(=O)O)c(=O)c2ccc(C)nc21 | 99.5% (inactive) | 98.7% (inactive) | 92.4% (inactive) | 93.7% (inactive) | 106% (inactive) | 55.9% | 172% (inactive) | -15.8% (inactive) | 99.5% (inactive) | -1% (inactive) | 3.04% (inactive) | -4.75% (inactive) | -3.3% (inactive) | 108% (inactive) | 0.085 (inactive) | -8% (inactive) | -4.57% (inactive) |
| CC(=O)Nc1ccccc1C(=O)C(=O)Nc1ccccc1 | 99.1% (inactive) | 99.6% (inactive) | 99.6% (inactive) | 114% (inactive) | 97.5% (inactive) | 60.9% | 83.6% (inactive) | 6.4% (inactive) | 102% (inactive) | 1% (inactive) | -12.9% (inactive) | 35.2% (inactive) | -3.86% (inactive) | 95.3% (inactive) | -0.35 (inactive) | 2% (inactive) | 29.6% (inactive) |
| COc1ccccc1NC(=O)Cn1c(C)cc(=O)c2cccc(OC)c21 | 102% (inactive) | 108% (inactive) | 100% (inactive) | 90.2% (inactive) | 99.9% (inactive) | 60.7% | 79.1% (inactive) | -11.8% (inactive) | 105% (inactive) | 4% (inactive) | 11.6% (inactive) | -11.8% (inactive) | 0.11% (inactive) | 103% (inactive) | 0.58 (active) | 6% (inactive) | -5.68% (inactive) |
| COc1cc(SC)ccc1C(=O)NC(C)C | 102% (inactive) | 101% (inactive) | 99.6% (inactive) | 101% (inactive) | 94.9% (inactive) | 58.7% | 171% (inactive) | -9.98% (inactive) | 97.8% (inactive) | -1% (inactive) | -0.58% (inactive) | -4.67% (inactive) | 1.52% (inactive) | 101% (inactive) | -0.13 (inactive) | 6% (inactive) | -21.6% (inactive) |
| O=C(CCC(=O)NCCO)NCCO | 101% (inactive) | 104% (inactive) | 97.7% (inactive) | 108% (inactive) | 111% (inactive) | 61.3% | 174% (inactive) | -1.12% (inactive) | 95.4% (inactive) | 7% (inactive) | -19.9% (inactive) | -1.09% (inactive) | -3.85% (inactive) | 100% (inactive) | 0.04 (inactive) | 2% (inactive) | -1.05% (inactive) |
| CC12COC3(C(=O)Nc4ccc(F)cc4)CC1CCC32C (stereo not given) | 94.2% (inactive) | 126% (inactive) | 107% (inactive) | 73.7% (inactive) | 85.9% (inactive) | 65.7% | 157% (inactive) | 8.4% (inactive) | 99.2% (inactive) | 1% (inactive) | -12.6% (inactive) | -2.28% (inactive) | -3.14% (inactive) | 102% (inactive) | 0.3 (inactive) | 10% (inactive) | -1.64% (inactive) |
| CC1(C)CC(=O)C(C2=NC(C)(C)Cc3ccccc32)=C(O)C1 | 103% (inactive) | 100% (inactive) | 108% (inactive) | 92.7% (inactive) | 101% (inactive) | 59.3% | 48.2% (inactive) | -2.53% (inactive) | 103% (inactive) | 4% (inactive) | -9.99% (inactive) | 17.9% (inactive) | 1.49% (inactive) | 91.7% (inactive) | 0.14 (inactive) | 13% (inactive) | -4.64% (inactive) |
| OCCN(CCO)c1nc(N2CCCCC2)c2nc(N(CCO)CCO)nc(N3CCCCC3)c2n1 | 105% (inactive) | 102% (inactive) | 100% (inactive) | 107% (inactive) | 108% (inactive) | 62.5% | 175% (inactive) | -9.63% (inactive) | 98% (inactive) | 3% (inactive) | 7.65% (inactive) | 18.6% (inactive) | 15.4% (active) | 106% (inactive) | 0.08 (inactive) | -6% (inactive) | -7.94% (inactive) |
| COc1cccc2cc(-c3ccccc3)c(=O)oc12 | 105% (inactive) | 106% (inactive) | 101% (inactive) | 140% (inactive) | 106% (inactive) | 61.4% | 134% (inactive) | -1.97% (inactive) | 88.6% (inactive) | 3% (inactive) | -27.6% (inactive) | 10.1% (inactive) | 34.3% (active) | 102% (inactive) | 0.29 (inactive) | 2% (inactive) | -1.05% (inactive) |
